According to paper PMC5540273 (PLoS ONE, 2017):

Assays:
Settings in all cases: concentration: 1 μM, replicates: in singlicate; n = 1
[1] = system: RIPK2
[2] = system: RIPK4
[3] = system: RIPK5
[4] = system: ROCK1
[5] = system: ROCK2
[6] = system: ROS1
[7] = system: RPS6KA4(Kin.Dom.1-N-terminal)
[8] = system: RPS6KA4(Kin.Dom.2-C-terminal)
[9] = system: RPS6KA5(Kin.Dom.1-N-terminal)
[10] = system: RPS6KA5(Kin.Dom.2-C-terminal)
[11] = system: T1, RSK1(Kin.Dom.1-N-terminal)
T1 construct: gene RPS6KA1

[12] = system: T2, RSK1(Kin.Dom.2-C-terminal)
T2 construct: gene RPS6KA1

[13] = system: T3, RSK2(Kin.Dom.1-N-terminal)
T3 construct: gene RPS6KA3

[14] = system: T4, RSK2(Kin.Dom.2-C-terminal)
T4 construct: gene RPS6KA3

[15] = system: T5, RSK3(Kin.Dom.1-N-terminal)
T5 construct: gene RPS6KA2

[16] = system: T6, RSK3(Kin.Dom.2-C-terminal)
T6 construct: gene RPS6KA2

[17] = system: T7, RSK4(Kin.Dom.1-N-terminal)
T7 construct: gene RPS6KA6

[18] = system: T8, RSK4(Kin.Dom.2-C-terminal)
T8 construct: gene RPS6KA6

[19] = system: S6K1
[20] = system: SBK1
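Further: KINOMEscan kinase panel screen.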

SMILES | %Inh [1] | %Inh [2] | %Inh [3] | %Inh [4] | %Inh [5] | %Inh [6] | %Inh [7] | %Inh [8] | %Inh [9] | %Inh [10] | %Inh [11] | %Inh [12] | %Inh [13] | %Inh [14] | %Inh [15] | %Inh [16] | %Inh [17] | %Inh [18] | %Inh [19] | %Inh [20]
Cl.NS(=O)(=O)c1cccc(Nc2cc(-c3ccc(F)cc3)n[nH]2)c1 [GW824645] | 0% | 15% | 22% | 0% | 18% | 11% | 17% | 0% | 0% | 3% | 0% | 0% | 35% | 0% | 0% | 0% | 15% | 0% | 0% | 0%
Nc1ncnc2c1ncn2-c1ccc(Cl)cc1 [AH2635] | 2% | 2% | 0% | 30% | 0% | 23% | 20% | 0% | 0% | 8% | 9% | 4% | 0% | 0% | 0% | 0% | 0% | 46% | 0% | 0%
CCCC(=O)Nc1n[nH]c2ncc(-c3cccc4ccccc34)cc12 [SB-642057] | 28% | 36% | 10% | 0% | 3% | 0% | 14% | 0% | 16% | 0% | 26% | 24% | 14% | 0% | 0% | 0% | 0% | 15% | 16% | 7%
CCS(=O)c1ccc(-c2coc3ccc(-c4nnc(C)o4)cc23)cc1 (stereo not shown) | 0% | 7% | 0% | 0% | 28% | 15% | 24% | 11% | 2% | 0% | 0% | 18% | 5% | 0% | 3% | 11% | 18% | 6% | 8% | 0%
COc1cc2ncn(-c3cc(OCCCc4ccccc4)c(C(N)=O)s3)c2cc1OC [GSK205189] | 20% | 0% | 0% | 0% | 0% | 13% | 5% | 0% | 0% | 0% | 2% | 10% | 7% | 2% | 0% | 0% | 12% | 18% | 0% | 0%
O=c1cc(N2CCOCC2)nc2n(Cc3ccc(F)c(Cl)c3)ccn12 [GSK2297099] | 0% | 27% | 0% | 0% | 0% | 0% | 4% | 0% | 16% | 27% | 19% | 10% | 0% | 0% | 27% | 0% | 0% | 11% | 0% | 0%
CN1C(=O)C(Nc2cc(Cl)c(O)c(Cl)c2)=C(c2ccc(Cl)cc2)C1=O [SB-404321] | 0% | 32% | 0% | 6% | 0% | 0% | 0% | 0% | 0% | 0% | 0% | 0% | 5% | 0% | 0% | 9% | 0% | 0% | 17% | 0%
COc1ccc(Nc2nccc(N3CCC(NS(=O)(=O)c4ccc(NC(C)=O)cc4)C3)n2)cc1 (stereo not shown) [GSK1379729] | 100% | 0% | 0% | 36% | 18% | 3% | 0% | 0% | 27% | 0% | 0% | 0% | 0% | 18% | 6% | 0% | 0% | 5% | 0% | 4%
COC(=O)c1c(-c2ccccc2)c2cc(Br)ccc2c(=O)n1Cc1ccc(S(C)(=O)=O)cc1 | 0% | 46% | 20% | 23% | 0% | 0% | 0% | 21% | 24% | 3% | 3% | 14% | 0% | 9% | 14% | 0% | 24% | 6% | 0% | 5%
CCc1nc(-c2cccc(C)c2)c(-c2ccncc2)s1 | 76% | 7% | 0% | 0% | 0% | 11% | 2% | 0% | 0% | 18% | 0% | 91.2% | 0% | 0% | 11% | 10% | 0% | 94.6% | 0% | 0%
CCCNC(=O)Nc1ccc(Oc2ncnc3ccn(C)c23)cc1 | 0% | 13% | 34% | 0% | 6% | 0% | 0% | 0% | 23% | 6% | 14% | 13% | 27% | 0% | 0% | 5% | 25% | 0% | 0% | 20%
